# Compound activity: PubChem, National Center for Advancing Translational Sciences (NCATS)
# Hits are enriched below; roughly 8.3% of the tested compounds scored in any of these assays.
# BCR signal inh = qHTS Assay to Find Inhibitors of Chronic Active B-Cell Receptor Signaling; 0.05% of 340,000 active; Potency, µM (titrated, usually from 46.1 µM), inactives show top-dose activity change, negative = inhibition, hits mostly inhibitors; AID 493014, 2011; ABC-DLBCL IkBa-CBG/CBR reporter, luminescence ratio, 4 h; active = well fitted inhibition curve with a large enough effect in the signal ratio, with a control signal flat, not every such curve was filed as active; inconclusive = small, poorly fitted or top-dose-only effect, or effect the other way, or a change in a side signal; the % refers to the signal ratio;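 note: potency is the fitted concentration of half-maximal effect; plate controls were basal doxycycline-induced cells for no effect and cells given 10 µM MG132 for full effect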
#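 Compounds up to 46 uM were incubated four hours with TMD8 cells whose green CBG68 luciferase is fused to IkappaBalpha; red CBR luminescence normalised the signal, and concentration-effect curves were fitted to fusion, red and ratio data.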
# SW480 rerep = A quantitative high throughput screen for small molecules that induce DNA re-replication in SW480 colon adenocarcinoma cells; 1.8% of 340,000 active; Potency, µM (highest dose often 46.1 µM), without a hit: top-dose re-replication activation, hits mostly activators; SW480 DNA re-replication, Hoechst DNA content imaging, 48 h; note: potency is the fitted concentration of half-maximal effect; % of control where 0% means no effect; nearly all actives have a fitted effect of over 55% in size
#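 SW480 cells exposed to compounds for 48 hr at 37 C, 5% CO2, then Hoechst-stained 40 min. Nuclear DNA content imaged by fluorescence scanning (405 nm excitation, 500-530 nm emission); re-replication scored as increased high-intensity nuclei.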
# Giardia killer = Small Molecules that selectively kill Giardia lamblia: qHTS; Giardia lamblia trophozoite viability; activity change, % at 7.66 µM, hits read low; 0.15% of 340,000 active; AID 540267, 2011; in the data active = activity change below about -80%; inconclusive = between about -30% and that limit;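 note: parasites exposed to compound for two days anaerobically before the ATP read; % is set by controls: 0 for no effect and ±100 for the full control effect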
#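 ATP-content bioluminescence gauges trophozoite survival. Cells (100/well) receive compound and incubate anaerobically for 48 hrs at 37 deg C; detection reagent follows for 15-30 min at room temperature.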
# VP16 counter = VP16 counterscreen qHTS for inhibitors of ROR gamma transcriptional activity; 3.5% of 310,000 active; Drosophila S2 Gal4-VP16 UAS-luciferase, luminescence, 20 h; Potency, µM (series often up to 53.6 µM), for the others: top-dose activity, negative = inhibition, actives largely listed as inhibitors; AID 2546, 2010;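 note: Gal4-VP16 expression switched on by copper sulfate through the metallothionein promoter; potency is the fitted concentration of half-maximal effect; % is set by controls: 0 for no effect and ±100 for the full control effect; nearly all actives have a fitted effect of over 50% in size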
# MCF10A rereplic = A quantitative high throughput screen for small molecules that induce DNA re-replication in MCF 10a normal breast cells | MCF 10A DNA re-replication, Hoechst nuclear intensity, 48 h | Potency, µM (series often up to 46.1 µM), without a hit: at the top dose activity, positive = re-replication, actives largely listed as activators | 2.9% of 350,000 active | AID 624296, 2012; note: potency is the fitted concentration of half-maximal effect; % of control where 0% means no effect; nearly all actives have a fitted effect of over 50% in size
# RORg inh = qHTS for inhibitors of ROR gamma transcriptional activity. 5.4% of 310,000 active. Nuclear receptor ROR-gamma (Mus musculus), P51450. Potency, µM (titrated, usually from 53.6 µM), for inactives: top-dose activity change, negative = inhibition, hits mostly inhibitors. Drosophila S2 Gal4-RORgamma UAS-luciferase reporter, 20 h; note: potency is the fitted concentration of half-maximal effect; % is set by controls: 0 for no effect and ±100 for the full control effect; nearly all actives have a fitted effect of over 60% in size
# Target sequence (P51450 whole entry, looked up, the tested form may be a part): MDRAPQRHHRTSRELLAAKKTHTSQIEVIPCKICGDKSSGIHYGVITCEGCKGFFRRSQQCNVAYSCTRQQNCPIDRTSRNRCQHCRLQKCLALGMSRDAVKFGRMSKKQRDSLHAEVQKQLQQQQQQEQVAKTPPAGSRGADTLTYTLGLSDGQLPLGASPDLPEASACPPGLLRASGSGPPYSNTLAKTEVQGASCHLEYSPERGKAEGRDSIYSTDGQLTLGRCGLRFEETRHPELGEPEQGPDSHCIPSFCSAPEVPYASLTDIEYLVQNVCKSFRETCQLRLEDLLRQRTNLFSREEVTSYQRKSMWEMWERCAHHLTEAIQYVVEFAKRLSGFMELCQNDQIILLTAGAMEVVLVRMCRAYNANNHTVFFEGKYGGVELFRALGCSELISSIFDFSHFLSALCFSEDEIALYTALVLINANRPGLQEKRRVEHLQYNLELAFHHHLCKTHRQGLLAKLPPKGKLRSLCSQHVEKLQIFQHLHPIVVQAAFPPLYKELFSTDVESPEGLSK
#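 Read-out: Photinus luciferase luminescence; inhibitors lower reporter signal. Insect Schneider cells with Gal4-ROR gamma fusion under metallothionein promoter, UAS reporter; 700 uM final copper sulfate induction, 20 hr, ambient temperature.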
# Numbers without * were called inactive; ? = inconclusive; nt = no result given; [ ] = another dose, or the depositor's remark. Unless noted, calls come from the whole dose curve; as a rule, active = well fitted curve in the direction sought with a large enough effect; inconclusive = small, poorly fitted or top-dose-only effect, or another doubt; inactive = no such curve, though single readings can be large; an effect the other way counts as inactive or inconclusive.
SMILES,BCR signal inh,SW480 rerep,Giardia killer,VP16 counter,MCF10A rereplic,RORg inh
CN(c1ccccc1)S(=O)(=O)c1cccc(NC(=O)CSc2nncs2)c1,5.2%,?,0.0,22.4µM*,-4.6%,36.5%
NC(=O)C1CCCN1C(=O)C(Cc1cnc[nH]1)NC(=O)C1CCC(=O)N1 (centres undefined),nt,nt,nt,7.3%,nt,-2.1%
CCOC(=O)C1=C(N)N(c2cc(S(=O)(=O)N3CCOCC3)ccc2Cl)C(=O)C1,-2.1%,11.2%,-11.8,4.9%[10 µM],-2.0%,0.6%
Cc1ccc(OCC(=O)N2CCCCC2)c(Br)c1,4.0%,-4.4%,-8.5,0.1%,1.1%,32.8%
COc1ccccc1N(CC(=O)Nc1ccc(Br)cc1F)S(=O)(=O)c1cccs1,?,-45.5%,6.4,nt,?,nt
O=[N+]([O-])c1ccc(O)c(C(C#Cc2ccccc2)N2CCOCC2)c1 (centres undefined),?,-6.6%,7.5,-4.7%,12.9%,38.5%
CN(C)C(=O)C(OC(=O)c1ccc2ccccc2n1)c1ccccc1 (centres undefined),0.1%,-4.7%,2.0,-0.4%,-2.2%,1.1%
Cn1nnnc1SCC(=O)Nc1ccc(Oc2ccc(Cl)cc2)cc1,-1.0%,14.6µM*,-6.1,-4.0%,8.2µM*,44.8%
Fc1ccc(/C=N/NC2=Nc3cccc4cccc2c34)cc1,?,2.7%,2.2,?,16.4µM*,1.12µM*
CC(=O)c1sc(N/N=C\c2ccc(Br)cc2)nc1C,-1.7%,?,-17.3,?,18.4µM*,?
CCc1ccc(-c2nn(Cc3ccccc3)cc2C(=O)NCC2CCCO2)cc1 (centres undefined),?,-9.4%,8.0,nt,7.1%,nt
Fc1ccc(C2c3[nH]c4ccccc4c3CCN2Cc2cccn2-c2ncccn2)cc1 (centres undefined),-13.8%,-128.1%,1.5,7.4%,?,15.4%
CO[C@@H]1COC(=O)[C@@H](C)NC(=O)C/C=C\[C@@H](C)[C@H](NS(=O)(=O)c2ccc(C)cc2)COC(=O)[C@H](C)NC(=O)C/C=C\[C@H]1C,nt,nt,nt,-5.5%[10 µM],nt,-4.0%[10 µM]
COc1ccc(/C=C/C(=O)c2ccccc2O)cc1,7.1%,0.103µM*,-24.8,-11.4%[10 µM],10.0%,?
CC(C)C(=O)N(c1cc2sc(=O)oc2c2ccccc12)S(=O)(=O)c1cccs1,?,21.5%,7.4,?,?,22.4µM*
COC(=O)C/C=C\[C@@H](C)[C@@H](/C=N\O[C@@H]1O[C@H](COC(C)=O)[C@H](OC(C)=O)[C@H](OC(C)=O)[C@H]1OC(C)=O)OC,nt,nt,nt,-5.4%[10 µM],nt,-4.5%[10 µM]
O=C(NC1CC1)C1CC(=O)N(c2cccc(Cl)c2)C1 (centres undefined),?,10.4%,?,-12.7%,-0.5%,-21.0%
c1cc2c(cc1-c1[nH]ncc1CN1C[C@H]3CC[C@H]1C3)OCO2,?,5.8µM*,7.6,-10.9%,17.0%,-13.0%
CCn1c(=O)cc(SCC(=O)Nc2cccc(C)n2)c2ccccc21,-13.8%,-5.4%,-9.7,-5.5%,7.9%,0.6%
FC(F)(F)c1cccc(NC(=S)Nc2ccc(Cl)cc2Cl)c1,3.5%,2.8%,12.7,-25.3%,5.7%,?
COCCC(=O)N1CCC(n2nccc2NC(=O)c2ccccc2C)CC1,-0.3%,?,?,-1.8%,-1.3%,0.9%
CCCCn1c(N)c(N(Cc2ccccc2OC)C(=O)COc2ccccc2OC)c(=O)[nH]c1=O,4.1%,-0.6%,3.9,nt,-0.9%,nt
O=C(CNC(=O)c1ccc(F)cc1)Nc1ccccc1C(F)(F)F,0.8%,-4.3%,-1.8,-0.8%,1.6%,6.4%
Cc1sc2nc(C(C)C)nc(SCC(=O)N3c4ccccc4CC3C)c2c1C (centres undefined),?,-2.6%,29.5,17.8µM*,?,8.91µM*
CC(=O)N1CCC2(CC1)C/C(=N\NC(=S)Nc1ccc(C)cc1)c1cc(O)ccc1O2,10.2%,27.8%,12.0,?,23.1µM*,10µM*
SMILES,BCR signal inh,SW480 rerep,Giardia killer,VP16 counter,MCF10A rereplic,RORg inh
CCOc1ccc(OCCn2c(S(=O)(=O)O)nc3c(N)ncnc32)cc1,0.8%,-0.2%,0.2,-7.9%,1.4%,-14.8%
COc1ccc(-c2nc(CN3CCN(C(=O)c4ccco4)CC3)c(C)o2)c(OC)c1C,-15.3%,1.5%,-24.3,3.3%,?,?
O=C(O)c1ccc(/C=N/Nc2ncc(Cl)cc2Cl)cc1,?,-6.8%,42.5,-0.3%,5.0%,26.3%
CCn1ccnc1CN1CCc2c([nH]c3ccccc23)C1C1CCCCC1 (centres undefined),?,-2.6%,1.9,?,-4.1%,12.6µM*
CC(C)(C)c1cc(Cl)c(O)c(NC(=S)NC(=O)c2cccnc2)c1,-2.7%,-16.5%,-2.8,0.891µM*,14.6µM*,0.159µM*
CCC1CCCCN1C(=O)CSc1nnc(CNC(=O)c2c(F)cccc2Cl)o1 (centres undefined),0.0%,-11.9%,-22.4,4.5%,0.1%,4.1%
O=C(O)CCCN1C(=O)/C(=C/c2ccncc2)SC1=S,?,3.5%,13.2,10µM*,27.1%,8.91µM*
CC(=O)Nc1nc2ccc(S(=O)(=O)N3CCCC3)cc2s1,-12.7%,15.1%,12.7,26.0%,1.5%,-16.1%
N#CCCn1cc(C(=O)Nc2cccc(C(=O)O)c2)c(-c2ccc(Cl)cc2)n1,-3.5%,4.11µM*,-5.9,-0.5%,4.1%,33.7%
Oc1ccc(-c2n[nH]c(C(F)(F)F)c2-c2ccccc2)c(O)c1,?,-0.5%,28.2,1.58µM*,?,5.62µM*
CCCCCC1CCC(c2n[nH]c(=S)n2C)CC1 (centres undefined),?,0.2%,-18.9,3.98µM*,5.7%,?
CCOc1cccc(/C=C/c2cc(C(=O)O)c3ccccc3n2)c1OC,?,-7.2%,?,?,14.0%,4.47µM*
Cc1csc(NC(=O)c2c(-c3c(Cl)cccc3Cl)noc2C)n1,26.0%,5.4%,-5.6,0.4%,12.9%,-8.5%
COc1ccc(/C=C/C(=O)c2ccc([N+](=O)[O-])o2)cc1OC,?,?,-3.2,nt,?,nt
CCCOc1ccc(C2C(=O)N(C3CCCCCC3)CC(=O)N2Cc2ccccc2OC)cc1OC (centres undefined),-2.2%,nt,nt,nt,nt,nt
COc1ccc(F)cc1-c1nc(N)nc(N)n1,-1.0%,-9.0%,11.0,nt,12.2%,nt
COC(=O)C1CN(C(=O)c2ccc(OC(F)F)cc2)c2ccccc2O1 (centres undefined),-6.9%,-7.7%,-1.7,5.4%,4.5%,-30.3%
N#Cc1ccc(C(=O)Nc2nnc(-c3cccs3)o2)cc1,?,-1.1%,-1.8,1µM*,-2.6%,0.708µM*
CCCCOC(=S)NC(=O)c1sc2ccccc2c1Cl,?,-6.8%,4.2,?,-0.9%,5.62µM*
